SMILES strings stand for the structures. About 10 (0.01%) of roughly 69,000 compounds showed an effect of 50% or more. The sample as a whole holds a higher share of strong results than the screen did.

The target in the assay is ClpP1P2 (Mycobacterium tuberculosis (strain ATCC 25618 / H37Rv)) (UniProt P9WPC5+P9WPC3). Nature of the assay: in vitro assay to detect presence of AMC directly proportional to the activity of ClpP1P2. GHDDI collaboration. The class given is functional. On the set-up: scale not given: direction of the effect not stated beside the values. The conditions noted are these: 50 µM.
Regarding `CCS(=O)(=O)N1C[C@H]2CN(CC3CC3)C(=O)[C@H]2C1`, the Percent Effect is 7.7%.
`CN(C)C(=O)N1CCC[C@]2(C(=O)N(C)C)CN(c3ccccn3)C[C@@H]2C1`: the Percent Effect was -16.1%.
As to `Cc1noc(C)c1CN1C[C@H]2CNC[C@H]2C1`, the Percent Effect was 3.63%.
With `CCSCCNC(=O)c1ccc(S(=O)(=O)N2C[C@@H]3C[C@H]2CN3)cc1`, the Percent Effect amounted to 9.91%.
Consider `COCCN1C[C@@H]2CN(Cc3cccc(F)c3)CCC[C@]2(C(=O)O)C1`, for which the Percent Effect was -13.3%.
With `CO[C@H]1CN(Cc2ccc(C)o2)[C@@H]2CCCO[C@H]12`, the Percent Effect was -4%.
Turning to `COc1ccc(CN2C[C@@H](N(C)Cc3ccco3)[C@H]3OCCC[C@H]32)cc1`, the Percent Effect is 8.12%.
As for `Cc1nc(CN2C(=O)CC[C@@H]3[C@H]2CCN3C(=O)c2ccccn2)cs1`, the Percent Effect was 2.69%.
Turning to `CCN1CC[C@@]2(C(=O)N(C)C)CCN(S(=O)(=O)c3ccccc3)CC[C@@H]12`, the Percent Effect is -6.35%.
`CN(C)CCN1C[C@@H]2OCCN(Cc3cnn(C)c3)[C@@H]2C1`: the Percent Effect was 12%.
Take `Cc1noc([C@H]2CC[C@@H]3[C@@H](CCN3S(=O)(=O)C3CC3)O2)n1`: the Percent Effect is 16.5%.
Consider `Cc1ccc(CN2C[C@H]3CN(CC4CCN(C)CC4)C(=O)[C@H]3C2)s1`, for which the Percent Effect was -7.79%.
`CCN1CC[C@@]2(C(=O)N3CCOCC3)CCN(C(=O)CC(C)C)CC[C@@H]12`: the Percent Effect was -11.5%.
In the case of `Cc1noc([C@]23COC[C@H]2CN(Cc2cc(C)on2)C3)n1`, the Percent Effect was 14.7%.
As for `COCCC(=O)N1CCC2(COCc3c(C)nc(NCC4CC4)nc32)C1` (centres undefined), the Percent Effect was 11.8%.
As for `CCN(Cc1nc2c(cnn2C)c(=O)[nH]1)Cc1cccs1`, the Percent Effect was found to be 61.1%.
`Cc1ncccc1NC(=O)[C@H]1C[C@@H]2CCN(Cc3ccsc3)C[C@H]2O1`: the Percent Effect was -3.15%.
As for `O=C(c1ccnnc1)N1CCN2C[C@H](OCc3ccccn3)C[C@H]2C1`, the Percent Effect came out at 0.376%.
Turning to `Cc1ccccc1CN1C[C@@H](C(=O)N2CCCCO2)C[C@H]2OCC[C@H]21`, the Percent Effect was -6.2%.
As to `NS(=O)(=O)N1CCc2ccc(NC(=O)CC(F)(F)F)cc21`, the Percent Effect is -1.98%.
Consider `O=C(c1ccoc1)N1CCO[C@@H]2CNC[C@@H]21`, for which the Percent Effect was -6.03%.
The figure for `CNC(=O)[C@@H]1C[C@H]2CN(Cc3c(C)noc3C)C[C@H]2N1C(C)C` is -4.22%.
Turning to `c1cncc(COCC2CC[C@H]3[C@H]2OCCN3Cc2ccoc2)c1` (some centres undefined), the Percent Effect is 3.35%.
Turning to `CCc1cnc(N2C[C@H]3C[C@H](C(=O)N4CCOCC4)[C@@H](C2)O3)nc1`, the Percent Effect came out at 7.75%.
Take `COc1cc(CN2CCCCCC2c2cccs2)cc(OC)c1OC` (centres undefined): the Percent Effect came out at 1.65%.
Turning to `Cc1ncsc1CN1C[C@@H](OCC(=O)N(C)C)[C@H]2OCCC[C@H]21`, the Percent Effect came out at -2.89%.
Consider `COCCN1C[C@H]2CC[C@@H]1CN(C(=O)c1ccc(Cl)cc1)C2`, for which the Percent Effect is 2.81%.
For the compound `CCS(=O)(=O)N1CC[C@@H]2[C@H](COCC3CC3)CN(C)C(=O)[C@@H]2CC1`, the Percent Effect was -4.29%.
As to `Cc1noc([C@H]2COC[C@H]3CN(C(=O)Cc4cccs4)C[C@H]32)n1`, the Percent Effect was -9.33%.
For the compound `COc1cc2c(cc1-c1nc3c(cnn3C(C)C(C)C)[nH]1)OCO2` (centres undefined), the Percent Effect was -3.85%.
In the case of `COCC(=O)N1CCN(S(=O)(=O)c2cccs2)[C@H]2CS(=O)(=O)C[C@H]21`, the Percent Effect was 21.1%.
As to `CC(C)CN1C(=O)CC[C@H]2CN(Cc3ncc[nH]3)CC[C@H]21`, the Percent Effect is -3.16%.
Regarding `COCC(=O)N1CCC[C@]2(C(=O)N(C)C)CN(c3ccccn3)C[C@@H]2C1`, the Percent Effect was -0.178%.
In the case of `Fc1cnc(N2CCO[C@H]3[C@H](OCCN4CCCC4)CC[C@@H]32)nc1` it was -0.916%; in that of `O=C(C1=CCCC1)N1C[C@@H]2COC[C@]2(COCC2CC2)C1`, -3.2%; in that of `O=C(C[C@H]1[C@H]2CN(Cc3ccc(F)cc3)C[C@@H]12)N1CCCC1`, -10.3%.
Turning to `COc1ncccc1CN1C[C@@H]2COC[C@]2(COCC2CC2)C1`, the Percent Effect is -9.86%.
On to `Cc1cc(C)n(CCCC(=O)N2CC[C@H]3NCCC[C@]3(CO)C2)n1`, for which the Percent Effect is -5.5%.
As for `CCN(Cc1ccccc1)Cc1nc2c(cnn2C)c(=O)[nH]1`, the Percent Effect was -16.6%.
In the case of `O=C(NCC1CCOCC1)[C@H]1C[C@@H]2CCN(c3nncs3)C[C@@H]2O1`, the Percent Effect was -12.4%.
Regarding `CCN1CCO[C@@H]2CN(S(=O)(=O)c3cccs3)CC[C@@H]2C1`, the Percent Effect was 1.3%.
For `Cc1cccc(CN2CCCC[C@H]3CN(c4ncccn4)C[C@H]32)c1`, the Percent Effect is 3.15%.
On to `Cc1ccnn1CCC(=O)N1C[C@H]2CC[C@@H]1CN(CC(=O)N(C)C)C2`, for which the Percent Effect was 10.3%.
The figure for `O=C(CCC(F)(F)F)N1CCN(Cc2ccncc2)[C@@H]2CS(=O)(=O)C[C@@H]21` is -11.9%; for `COc1ccc(N2CCN(C(=O)[C@H]3[C@@H]4CNC[C@@H]43)CC2(C)C)cc1` it is -7.82%.
Take `CC(C)(C)c1ccc(CN2C[C@H]3C[C@H](O)C[C@H]3C2)c(OCC(N)=O)c1`: the Percent Effect was 2.62%.
For the compound `Cn1cc(C(=O)NC[C@H]2OC[C@@H]3CCN(C4CCOCC4)C[C@@H]32)cn1`, the Percent Effect was -8.58%.
On to `O=C(N1CCCC1)N1C[C@H]2CC[C@@H]1CN(Cc1ccncc1)C2`, for which the Percent Effect was -3.97%.
Turning to `Cc1noc([C@@]23CCO[C@@H]2CCN(C(=O)CN(C)C)C3)n1`, the Percent Effect was found to be -12.4%.
In the case of `Cc1nnc(N2C[C@@H](Oc3ccccn3)[C@H]3OCCC[C@H]32)s1`, the Percent Effect is 9.54%.
As for `N#Cc1ccccc1C(=O)N1C[C@H]2CC[C@@H]1CN(c1ncccn1)C2`, the Percent Effect amounted to 12.4%.
In the case of `Cc1nc2cc(C3CCN(Cc4cccc(F)c4F)C3)nn2c(O)c1C` (centres undefined) it was 4.6%; in that of `O=C(NC1CCC1)[C@@H]1C[C@@H]2CCN(Cc3cccs3)C[C@@H]2O1`, -6.23%; in that of `c1cnc(NC[C@@H]2CCC[C@@H]3CN(Cc4cccnc4)C[C@@H]32)nc1`, 9.72%.
On to `COc1ccc(CN2CCCC2)cc1Oc1ccc2c(c1)CC(CN)O2` (centres undefined), for which the Percent Effect was -30%.
Take `Fc1cnc(N2CCO[C@H]3CN(CC4CCOC4)C[C@H]32)nc1` (some centres undefined): the Percent Effect is -12.3%.
On to `Cn1cc(N2CC[C@@H]3CN(Cc4ccncc4)C[C@H]3C2=O)cn1`, for which the Percent Effect was 6.53%.
Turning to `NS(=O)(=O)N1CCc2ccc(NC(=O)Cc3ccc(F)cc3)cc21`, the Percent Effect is 70.3%.
In the case of `Cc1nc(NCC2CC2)nc2c1COCC21CCN(C(=O)C(C)(C)C)C1` (centres undefined) it was 97.5%.
Regarding `Cn1cc(CN2CC[C@@H]3[C@@H](CCC(=O)N3CCc3ccccc3)C2)cn1`, the Percent Effect is -11.2%.
The figure for `COc1ccc(-c2ncccc2C(=O)N2C[C@H]3CC[C@@H]2C3)cn1` is -2.59%.
Consider `NS(=O)(=O)N1CCc2ccc(NC(=O)Cc3ccccc3F)cc21`, for which the Percent Effect is 21.3%.
Regarding `Cc1ccoc1C(=O)N1C[C@@H](OCC2CCOCC2)[C@H]2OCCC[C@H]21`, the Percent Effect was -0.469%.
On to `Cc1cnc(CNC(=O)[C@@H]2CC[C@@H]3[C@@H](CCN3Cc3ccco3)O2)cn1`, for which the Percent Effect was -0.464%.
With `COCCN1C[C@H]2CN(C(=O)NC(C)C)CCN2C1=O`, the Percent Effect was -7.02%.
In the case of `CCC(=O)N1C[C@@H]2CCN(c3cnccn3)C[C@@H]2C1`, the Percent Effect is 27.9%.
The figure for `CN(C)CCN1CCO[C@H]2CN(Cc3cnn(C)c3)C[C@H]21` is -9.41%; for `COCCNC(=O)[C@H]1C[C@@H]2CCN(c3ccncn3)C[C@H]2O1` it is -14.9%; for `CN1CCN(C(=O)C[C@@H]2COC[C@H]3CN(c4ccncn4)C[C@@H]23)CC1` it is -11.8%.
In the case of `Cc1nccc([C@@H]2C[C@@H]3CCN(Cc4c(C)noc4C)C[C@H]3O2)n1`, the Percent Effect was 9.38%.
`CN1C[C@H]2CN(C(=O)c3ccc4c(c3)OCO4)CCN2C1=O`: the Percent Effect was -1.11%.
On to `C[C@H]1C[C@H]2CN(C(=O)CCc3ccccc3)CC[C@H]2O1`, for which the Percent Effect was -7.99%.
For `C[C@@H]1C(=O)NC[C@H]2CN(CCc3ccccc3)C[C@H]21`, the Percent Effect was 11.1%.
Regarding `CC(C)N1CC[C@H]2[C@H](C[C@@H](Cn3cncn3)N2c2nccs2)C1`, the Percent Effect turned out to be 9.71%.
Turning to `Cc1noc([C@@]23CCO[C@@H]2CCN(C(=O)c2c(C)noc2C)C3)n1`, the Percent Effect was -20.2%.
In the case of `Cc1ccc(CN2C[C@@H]3CCN(Cc4cccnc4)C(=O)[C@H]3C2)s1`, the Percent Effect is 13.6%.
Regarding `CNC(=O)[C@H]1C[C@@H]2CN(C(=O)c3ccsc3)C[C@@H]2N1S(C)(=O)=O`, the Percent Effect was -13.7%.
For the compound `Cc1cccc(CN2C[C@@H]3CN(C(=O)c4ccsc4)C[C@@H]3C2=O)c1`, the Percent Effect was 5.73%.
As to `Cc1ccc([C@]2(O)CC[C@H]3CN(Cc4ccncc4)C[C@H]32)nc1`, the Percent Effect is 23.9%.
In the case of `O=C(CN1C[C@H]2CC[C@@H]1CN(Cc1ccccn1)C2)Nc1ccccc1` it was -28.1%; in that of `CCC1=N[C@@]2(CC[C@@H]3CN(S(=O)(=O)CC)C[C@@H]32)C(=O)N1CC`, -9.65%; in that of `CN(C)S(=O)(=O)N1CC[C@]2(O)CCN(Cc3cccc(C#N)c3)C[C@@H]2C1`, -12.9%.
As to `CN(C)C(=O)CO[C@H]1CN(Cc2ccoc2)[C@@H]2COC[C@H]12`, the Percent Effect worked out at -6.93%.
Turning to `CCN1C[C@H]2CCN(C(=O)c3cc[nH]n3)CC[C@H]2S1(=O)=O`, the Percent Effect came out at -1.84%.
With `Cc1noc([C@@H]2C[C@H]3CN(Cc4ccc5c(c4)OCO5)C[C@H]3O2)n1`, the Percent Effect amounted to 2.95%.
As for `O=C(NC[C@H]1C[C@@H]2CCN1C[C@@H]2CN1CCCCC1)c1ccco1`, the Percent Effect was -12.3%.
Regarding `COCC(=O)N1C[C@H](N(C)Cc2cncnc2)[C@H]2OCCC[C@H]21`, the Percent Effect was 3.58%.
Take `CN(C)C(=O)N1CC[C@H]2[C@H]1CCN2c1nncs1`: the Percent Effect was -2.44%.
With `O=C(Nc1cnccn1)[C@@H]1CCO[C@@H]2CCN(Cc3ccsc3)C[C@@H]21`, the Percent Effect was -0.52%.
For the compound `NC(=O)c1cc2c(nc1N1C[C@H]3OC(=O)N(C4CCCC4)[C@H]3C1)CCC2`, the Percent Effect is 3.22%.
In the case of `N#Cc1ccccc1CN1C[C@@H]2CC[C@H](C1)N(CC1CC1)C2=O` it was -3.85%; in that of `O=C(c1ccncc1)N1C[C@@H]2OCCN(CCN3CCCC3)[C@@H]2C1`, -8.83%.
Regarding `COCCN1CCN(C(=O)c2ccccc2C(C)=O)[C@H]2CS(=O)(=O)C[C@H]21`, the Percent Effect is -4.44%.
With `Cc1ccc(CN2C[C@@H]3CCN(Cc4ccncc4)C(=O)[C@H]3C2)s1`, the Percent Effect stood at 54%.
As for `COc1ccc(CN2C[C@H]3C[C@H](C(=O)Nc4cccnc4)[C@@H](C2)O3)cc1`, the Percent Effect was 7.77%.
As to `CN(C)C(=O)[C@H]1CC[C@@H]2[C@@H](CCN2Cc2ccccn2)O1`, the Percent Effect was -3.56%.
The figure for `CC(CN1CC[C@@H]2CCCC[C@@H]2C1)n1cnc2ccccc21` (some centres undefined) is -9.76%.
Consider `CC(C)CN1C[C@H]2N(c3ncccn3)CCC[C@@]2(C(=O)NCC2CC2)C1`, for which the Percent Effect amounted to -20.2%.
Regarding `O=C(NCCc1cccs1)[C@]12COC[C@H]1CN(Cc1ccccn1)C2`, the Percent Effect is 21.1%.

(Values after ChEMBL document CHEMBL3988442, “University of Dundee, Small-Polar-MMV Screening Library” (2021).)
